The record followed here is PubChem BioAssay (EPA / NIEHS).

Activity calls are given as the source filed them. Rule for the calls: active = hit-call score of the fitted dose curve at least 0.9, where 1 is the maximum; inactive = score below 0.9.

Experiment [1] can be described thus: ATG_CRE_CIS: Attagene CIS-FACTORIAL HepG2 Assay for human cAMP Responsive Element (CRE) binding protein 3 (AID 2282926). The following applies: HepG2 CRE cis-reporter, Attagene multiplexed mRNA; actives raise or lower the signal. In a few lines:
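Endogenous transcription factor activity read via CRE-regulated reporter transcripts in transfected HepG2 cells. After 24 h exposure, RNA was reverse-transcribed, amplified, fluorescently labelled and sized by capillary electrophoresis; gain or loss fitted against DMSO.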

For experiment [2], the target named is CCAAT/enhancer-binding protein beta (Homo sapiens) (UniProt P17676). The experiment is described as follows: ATG_C_EBP_CIS: Attagene CIS-FACTORIAL HepG2 Assay for human CCAAT/Enhancer Binding Protein (C/EBP) beta (AID 2282927). The following applies: HepG2 Attagene cis-factorial transcription factor reporter; actives raise or lower the signal. In a few lines:
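Changes in reporter mRNA, rather than exogenous chimeric receptor activity, reflect native C/EBP signalling in transfected HepG2 cells dosed for 24 h; transcripts are detected by RT-PCR and capillary electrophoresis.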

The nature of experiment [3]: ATG_CMV_CIS: Attagene CIS-FACTORIAL HepG2 Assay for human CMV (Internal Marker) (AID 2282928).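 Note: endpoint acts as a background internal control marker rather than a target.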 The following applies: HepG2 CMV promoter reporter, transcription factor profiling; actives raise or lower the signal. In a few lines: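 Readout: fluorescent reporter cDNA fragments separated by capillary electrophoresis after RT-PCR and HpaI cut. Cells: HepG2 carrying transfected cis-promoter reporter constructs, dosed 24 h. Endpoint serves as background internal-marker control, fit bidirectionally versus DMSO.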

Experiment [4] can be described thus: ATG_DR4_LXR_CIS: Attagene CIS-FACTORIAL HepG2 Assay for human Liver X Receptor (LXR), DR4 submotif (AID 2282929). The following applies: HepG2 Attagene DR4 cis-reporter, mRNA transcription; actives raise or lower the signal. The method in brief: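 HepG2 cells were transiently transfected with multiple cis-regulated reporter units and dosed for 24 hours. The DR4 reporter mRNA was quantified by RT-PCR, 6-FAM labelling and capillary electrophoresis. Bidirectional fits used DMSO as baseline.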

The target of experiment [5] is Aryl hydrocarbon receptor (Homo sapiens) (UniProt P35869). Put plainly: ATG_Ahr_CIS: Attagene CIS-FACTORIAL HepG2 Assay for human Aryl Hydrocarbon Receptor (Ahr) (AID 2282930). As to conditions: HepG2 AhR cis-factorial reporter transcription; actives raise or lower the signal. The method in brief: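 HepG2, transient MRTU (cis) transfection, 24 h exposure. RNA → cDNA → PCR → 6-FAM primer extension → HpaI 2 h 37 C → CE. Fit: bidirectional, DMSO baseline.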
Aryl hydrocarbon receptor (Homo sapiens), sequence (P35869 whole entry, looked up): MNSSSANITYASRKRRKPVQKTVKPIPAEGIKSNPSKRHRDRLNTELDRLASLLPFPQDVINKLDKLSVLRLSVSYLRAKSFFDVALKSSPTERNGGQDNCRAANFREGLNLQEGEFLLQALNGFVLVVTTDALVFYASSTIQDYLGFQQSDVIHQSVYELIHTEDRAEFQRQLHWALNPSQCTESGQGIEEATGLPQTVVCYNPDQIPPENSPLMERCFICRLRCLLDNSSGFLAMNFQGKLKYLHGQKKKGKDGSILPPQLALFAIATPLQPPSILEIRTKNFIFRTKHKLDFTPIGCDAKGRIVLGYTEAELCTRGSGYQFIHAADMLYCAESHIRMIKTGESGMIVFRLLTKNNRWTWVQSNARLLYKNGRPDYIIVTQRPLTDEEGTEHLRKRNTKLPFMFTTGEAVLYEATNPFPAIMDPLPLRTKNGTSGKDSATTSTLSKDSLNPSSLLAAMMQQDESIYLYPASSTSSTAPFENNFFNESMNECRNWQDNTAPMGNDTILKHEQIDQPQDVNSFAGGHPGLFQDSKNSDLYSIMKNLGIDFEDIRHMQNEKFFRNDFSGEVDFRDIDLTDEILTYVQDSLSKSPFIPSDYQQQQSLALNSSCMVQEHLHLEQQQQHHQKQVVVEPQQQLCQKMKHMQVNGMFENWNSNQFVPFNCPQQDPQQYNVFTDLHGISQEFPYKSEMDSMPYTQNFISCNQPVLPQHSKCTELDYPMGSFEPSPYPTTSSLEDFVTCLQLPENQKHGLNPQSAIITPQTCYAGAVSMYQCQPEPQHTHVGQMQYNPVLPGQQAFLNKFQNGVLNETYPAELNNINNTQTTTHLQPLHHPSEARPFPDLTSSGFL

The nature of experiment [6]: ATG_AP_1_CIS: Attagene CIS-FACTORIAL HepG2 Assay for human Activator Protein 1 (AP-1) (AID 2282931). The following applies: HepG2 Attagene cis-factorial AP-1 reporter mRNA; actives raise or lower the signal. The method in brief: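 HepG2 cells transiently transfected with cis-element-driven reporter transcription units, dosed for 24 hours. Reporter mRNA measured by RT-PCR, 6-FAM labelling, HpaI digestion and capillary electrophoresis. Bidirectional fitting against DMSO baseline.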

The nature of experiment [7]: ATG_AP_2_CIS: Attagene CIS-FACTORIAL HepG2 Assay for human Activator Protein 2 (AP-2) (AID 2282932). As to conditions: HepG2 AP-2 cis-reporter, Attagene transcription factor profiling; actives raise or lower the signal. The method in brief: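 Endogenous transcription factor activity is reported through transfected multiplex reporter constructs in HepG2, after 24 h of compound exposure. Transcripts were quantified by RT-PCR and capillary electrophoresis of fluorescent fragments. Bidirectional fit against DMSO.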

Experiment [8] can be described thus: ATG_BRE_CIS: Attagene CIS-FACTORIAL HepG2 Assay for human Bone Morphogenetic Protein (BMP) Response Element (BRE) (AID 2282933). The following applies: HepG2 BMP response element reporter, Attagene transcription factor profiling; actives raise or lower the signal. The method in brief:
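Transient MRTU transfection of human HepG2 liver cells; 24 h compound treatment; total RNA isolated, reverse-transcribed, PCR-amplified, 6-FAM labelled, HpaI-cut, capillary electrophoresis. DMSO = negative control/baseline, bidirectional fit.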

Experiment [9] concerns the target Retinoic acid receptor alpha (Homo sapiens) (UniProt P10276). Put plainly: ATG_DR5_RAR_CIS: Attagene CIS-FACTORIAL HepG2 Assay for human Retinoic Acid Receptor Alpha (RARE), DR5 submotif (AID 2282934).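 For AC50: reporter responds to endogenous RAR alpha beta and gamma in HepG2 not RARA alone.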 The following applies: HepG2 Attagene cis-factorial RARE DR5 reporter, mRNA; actives raise or lower the signal. In a few lines:
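HepG2, transient cis-reporter transfection, 24 h exposure. mRNA readout: RT-PCR, FAM label, HpaI cut, capillary electrophoresis. DMSO baseline, gain/loss fitting.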

Experiment [10] concerns the target Transcription factor E2F1 (Homo sapiens) (UniProt Q01094). The experiment is described as follows: ATG_E2F_CIS: Attagene CIS-FACTORIAL HepG2 Assay for human E2F Transcription Factor 1 (AID 2282935). The following applies: HepG2 Attagene cis-reporter, E2F reporter RNA transcripts; actives raise or lower the signal. The method in brief:
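Gain or loss of reporter transcript, fitted against DMSO, reflects E2F1-driven transcription. Transiently transfected HepG2 dosed 24 h before RNA isolation. Quantified by fluorescent RT-PCR products separated by capillary electrophoresis.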

Retinoic acid receptor alpha (Homo sapiens), sequence (P10276 whole entry, looked up): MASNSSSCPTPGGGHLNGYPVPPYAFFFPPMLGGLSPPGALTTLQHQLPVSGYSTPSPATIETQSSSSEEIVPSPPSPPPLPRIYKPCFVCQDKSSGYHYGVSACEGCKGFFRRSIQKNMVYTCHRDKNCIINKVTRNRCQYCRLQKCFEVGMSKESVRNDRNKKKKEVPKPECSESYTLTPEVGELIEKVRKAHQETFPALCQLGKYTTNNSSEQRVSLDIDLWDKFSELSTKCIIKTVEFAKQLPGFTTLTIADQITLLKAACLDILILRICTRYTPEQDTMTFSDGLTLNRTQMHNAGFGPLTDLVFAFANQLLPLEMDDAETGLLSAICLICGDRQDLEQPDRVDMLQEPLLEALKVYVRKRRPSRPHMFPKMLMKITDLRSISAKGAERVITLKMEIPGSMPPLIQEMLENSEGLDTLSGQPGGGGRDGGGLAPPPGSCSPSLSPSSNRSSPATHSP
Transcription factor E2F1 (Homo sapiens), sequence (Q01094 whole entry, looked up): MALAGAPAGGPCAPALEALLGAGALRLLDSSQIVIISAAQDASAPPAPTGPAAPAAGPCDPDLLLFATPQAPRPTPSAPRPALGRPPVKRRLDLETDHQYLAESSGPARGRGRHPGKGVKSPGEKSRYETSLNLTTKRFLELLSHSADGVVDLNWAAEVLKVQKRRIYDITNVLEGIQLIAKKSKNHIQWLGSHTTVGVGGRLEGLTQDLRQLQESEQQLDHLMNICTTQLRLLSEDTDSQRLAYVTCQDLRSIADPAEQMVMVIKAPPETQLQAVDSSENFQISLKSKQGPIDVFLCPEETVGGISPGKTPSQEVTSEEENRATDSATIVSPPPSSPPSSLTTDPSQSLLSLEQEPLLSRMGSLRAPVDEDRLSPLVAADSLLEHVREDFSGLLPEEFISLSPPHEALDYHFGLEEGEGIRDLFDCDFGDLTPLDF
CCAAT/enhancer-binding protein beta (Homo sapiens), sequence (P17676 whole entry, looked up): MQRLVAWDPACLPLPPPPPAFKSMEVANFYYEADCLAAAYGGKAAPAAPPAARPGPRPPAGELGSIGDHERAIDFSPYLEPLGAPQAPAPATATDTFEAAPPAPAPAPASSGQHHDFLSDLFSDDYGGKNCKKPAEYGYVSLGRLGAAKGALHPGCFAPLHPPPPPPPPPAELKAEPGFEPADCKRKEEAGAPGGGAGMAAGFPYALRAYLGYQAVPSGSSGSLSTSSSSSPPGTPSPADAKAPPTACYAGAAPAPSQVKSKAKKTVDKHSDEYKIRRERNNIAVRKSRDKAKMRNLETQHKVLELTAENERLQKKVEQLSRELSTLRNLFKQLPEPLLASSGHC

For the molecule `CCCCCCCCCCCCCCCC(=O)OC/C=C(C)/C=C/C=C(C)/C=C/C1=C(C)CCCC1(C)C`, the call in experiment [1], in experiment [2], in [3], in [4], in experiment [5] and in experiment [6] was inactive. Further, the molecule was classed as inactive in experiment [7], in experiment [8], in experiment [9] and in experiment [10].

As to `OC[C@H]1O[C@@H](Oc2ccc(O)cc2)[C@H](O)[C@@H](O)[C@@H]1O`, the result in experiment [1], in experiment [2], in [3], in [4], in experiment [5] and in experiment [6] was inactive. Moreover, the result in experiment [7], in [8], in experiment [9] and in experiment [10] was inactive.

Take `CCCCCCOC(=O)C(C)C`: the molecule was called inactive in experiment [1], in experiment [2], in [3], in [4], in experiment [5] and in [6]. The call in [7], in experiment [8], in [9] and in [10] was inactive.

For the molecule `Nc1c(S(=O)(=O)O)cc(Br)c2c1C(=O)c1ccccc1C2=O`, the outcome in experiment [1], in experiment [2], in [3], in experiment [4], in experiment [6] and in experiment [7] was inactive. The molecule was classed as inactive in experiment [8], in [9] and in experiment [10]. For the same molecule, the AC50 in [5] is 9.82 µM (active).

Take `CCC(C)S` (stereo not given): the result in experiment [1], in [2], in experiment [3], in [4], in experiment [5] and in [6] was inactive. Further, the outcome in experiment [7], in experiment [8], in experiment [9] and in [10] was inactive.

Consider `CCOC(=O)COC(=O)c1cc(Oc2ccc(C(F)(F)F)cc2Cl)ccc1[N+](=O)[O-]`, for which the outcome in experiment [1], in experiment [2], in experiment [3], in [5], in [6] and in [7] was inactive. Besides, the call in [8], in [9] and in experiment [10] was inactive. Also, the AC50 in experiment [4] was 35.5 µM (active).

Consider `CC=Cc1ccc(OCC)c(O)c1`, for which the result in [1], in experiment [2], in experiment [3], in [4], in [6] and in [7] was inactive. The call in [8], in [9] and in experiment [10] was inactive. Further, the AC50 in experiment [5] is 11.3 µM (active).

As for `CC1(C)C(=O)N(Cl)C(=O)N1Br`, the outcome in experiment [1], in [2], in experiment [3], in [4], in experiment [5] and in experiment [6] was inactive. In addition, the result in experiment [7], in experiment [8], in experiment [9] and in [10] was inactive.

Regarding `FC(F)(F)COCC(F)(F)F`, the molecule was classed as inactive in [1], in experiment [2], in [3], in experiment [4], in experiment [5] and in experiment [6]. The molecule was classed as inactive in experiment [7], in [8], in experiment [9] and in experiment [10].

On to `CS(C)=O`, for which the result in experiment [1], in experiment [2], in experiment [3], in experiment [4], in experiment [5] and in experiment [6] was inactive. Moreover, the call in [7], in experiment [8], in experiment [9] and in experiment [10] was inactive.

As to `CCOC(=O)CC(C)O` (stereo not given), the molecule was classed as inactive in experiment [1], in experiment [2], in [3], in experiment [4], in experiment [5] and in experiment [6]. Further, the call in experiment [7], in [8], in [9] and in experiment [10] was inactive.

Take `CC=CC=CCOC(=O)C(C)C`: the molecule was classed as inactive in experiment [1], in experiment [2], in experiment [3], in [5], in experiment [7] and in experiment [8]. Moreover, the outcome in experiment [9] and in experiment [10] was inactive. The half-maximal activity concentration (AC50) was 130 µM (active) in experiment [4] and 100 µM (active) in experiment [6].

Turning to `CN(C)CCOc1ccc(/C(=C(/CCCl)c2ccccc2)c2ccccc2)cc1`, the call in [1], in experiment [2], in [3], in experiment [5], in experiment [6] and in experiment [7] was inactive. The molecule was called inactive in experiment [8], in [9] and in experiment [10]. Further, the half-maximal activity concentration (AC50) in experiment [4] was 1.99 µM (active).

On to `CCOc1ccccc1O`, for which the molecule was called inactive in experiment [1], in experiment [2], in experiment [3], in [4], in experiment [5] and in experiment [6]. Further, the call in experiment [7], in experiment [8], in experiment [9] and in experiment [10] was inactive.

Take `CC(C)=CCCC(C)CC(=O)O` (stereo not given): the result in experiment [1], in experiment [2], in experiment [3], in experiment [4], in [5] and in experiment [6] was inactive. Further, the outcome in experiment [7], in experiment [8], in [9] and in experiment [10] was inactive.

Regarding `BrCc1cccc(Oc2ccccc2)c1`, the molecule was classed as inactive in [1], in [2], in experiment [3], in [5], in [6] and in experiment [7]. For the same molecule, the call in [8] and in experiment [10] was inactive. For the same molecule, the AC50 in experiment [4] is 159 µM (active); in [9] it was 5.96 µM (active).

Consider `CCCCCCCCCC(C)C=O` (stereo not given), for which the call in experiment [1], in experiment [2], in [3], in experiment [4], in [5] and in experiment [6] was inactive. Moreover, the outcome in experiment [7], in [8], in experiment [9] and in experiment [10] was inactive.

As to `Cc1ccc(OC(=O)c2ccccc2O)cc1`, the molecule was classed as inactive in experiment [1], in experiment [2], in experiment [3], in [4], in [5] and in experiment [7]. For the same molecule, the outcome in experiment [8], in experiment [9] and in experiment [10] was inactive. Also, the AC50 in experiment [6] is 122 µM (active).

Consider `CCCCN(CCCC)C(=O)N(CCCC)CCCC`, for which the molecule was called inactive in [1], in experiment [3], in experiment [5], in [7], in experiment [8] and in [9]. For the same molecule, the result in [10] was inactive. The AC50 in experiment [2] was 44.5 µM (active); in experiment [4], 27.9 µM (active); in experiment [6], 58.5 µM (active).

Take `Nc1ccc(Cl)c([N+](=O)[O-])c1`: the result in [1], in experiment [2], in experiment [3], in experiment [4], in experiment [5] and in experiment [6] was inactive. Besides, the result in experiment [7], in experiment [8], in experiment [9] and in experiment [10] was inactive.

On to `CCCC[P+](CCCC)(CCCC)CCCC`, for which the molecule was classed as inactive in [1], in experiment [2], in experiment [3], in experiment [4], in experiment [5] and in experiment [6]. Besides, the call in experiment [7], in experiment [8], in experiment [9] and in [10] was inactive.

As for `CC1(C)C2=CCCC(C)(C)[C@]23CC[C@H]1C3`, the outcome in experiment [1], in [2], in experiment [5], in experiment [7], in experiment [8] and in experiment [9] was inactive. Further, in experiment [10], the call was inactive. Also, the AC50 in experiment [3] is 112 µM (active); in experiment [4], 100 µM (active); in experiment [6], 100 µM (active).

With `C#CC(C)(O)CC(C)C` (stereo not given), the call in [1], in experiment [2], in [3], in [4], in experiment [5] and in [6] was inactive. For the same molecule, the molecule was classed as inactive in experiment [7], in experiment [8], in [9] and in experiment [10].

One may read the AC50 as the concentration at which the activity in the assay is half-maximal.
